In test [1] the target is CCAAT/enhancer-binding protein beta (Homo sapiens) (UniProt P17676). The test is described as follows: ATG_C_EBP_CIS: Attagene CIS-FACTORIAL HepG2 Assay for human CCAAT/Enhancer Binding Protein (C/EBP) beta (AID 2282927). The following applies: HepG2 Attagene cis-factorial transcription factor reporter; actives raise or lower the signal. The essentials: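 Chemical-treated HepG2 cells (24 h) bearing cis-regulated reporter constructs were processed for total RNA, then reverse transcription, PCR amplification, fluorescent primer extension and fragment analysis; gain- and loss-of-signal were fitted against DMSO.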
Sequence of CCAAT/enhancer-binding protein beta (Homo sapiens) (P17676 whole entry, looked up, the tested form may be a part): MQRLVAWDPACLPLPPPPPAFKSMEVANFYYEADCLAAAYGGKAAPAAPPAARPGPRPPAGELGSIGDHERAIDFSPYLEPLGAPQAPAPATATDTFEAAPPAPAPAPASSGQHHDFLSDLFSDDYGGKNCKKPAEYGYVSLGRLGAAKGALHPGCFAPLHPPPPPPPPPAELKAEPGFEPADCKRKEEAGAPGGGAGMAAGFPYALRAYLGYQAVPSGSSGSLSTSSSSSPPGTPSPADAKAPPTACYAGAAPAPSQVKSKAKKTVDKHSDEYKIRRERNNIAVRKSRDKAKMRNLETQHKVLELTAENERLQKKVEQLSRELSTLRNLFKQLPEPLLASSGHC

Test [2] can be described thus: ATG_DR4_LXR_CIS: Attagene CIS-FACTORIAL HepG2 Assay for human Liver X Receptor (LXR), DR4 submotif (AID 2282929). Conditions: HepG2 Attagene DR4 cis-reporter, mRNA transcription; actives raise or lower the signal. Put shortly: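 HepG2 cells transiently transfected with cis-promoter-driven multiplexed reporter units (DR4 element) were dosed for 24 h. Reporter mRNA was quantified by RT-PCR, fluorescent primer extension, HpaI digestion and capillary electrophoresis; bidirectional fitting versus DMSO baseline.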

Test [3] is described as follows: ATG_AP_2_CIS: Attagene CIS-FACTORIAL HepG2 Assay for human Activator Protein 2 (AP-2) (AID 2282932). The following applies: HepG2 AP-2 cis-reporter, Attagene transcription factor profiling; actives raise or lower the signal. The essentials:
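Assay in transfected HepG2 with promoter-regulated reporters, 24 h incubation after dosing. Signal is reporter mRNA fluorescence (RT-PCR, capillary electrophoresis), analysed for both increases and decreases relative to DMSO controls.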

For test [4], the target named is Transcription factor E2F1 (Homo sapiens) (UniProt Q01094). The test is described as follows: ATG_E2F_CIS: Attagene CIS-FACTORIAL HepG2 Assay for human E2F Transcription Factor 1 (AID 2282935). Conditions: HepG2 Attagene cis-reporter, E2F reporter RNA transcripts; actives raise or lower the signal. Put shortly:
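In this cis-factorial format, endogenous factor activity drives transfected reporters in HepG2; transcripts collected at 24 h are quantified by fluorescence after RT-PCR and capillary separation.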

Test [5] can be described thus: ATG_E_Box_CIS: Attagene CIS-FACTORIAL HepG2 Assay for human Enhancer Box (E-box) (AID 2282936). Conditions: HepG2 E-box cis-reporter transcription, actives raise or lower the signal. The essentials:
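Measured 24 h post-dosing in HepG2 cells transfected with multiple cis-regulated reporter units, signal being reporter mRNA induction detected by fluorescent RT-PCR with capillary electrophoresis; gain or loss fitted against DMSO.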

The nature of test [6]: ATG_M_19_CIS: Attagene CIS-FACTORIAL HepG2 Assay for M19 Transcription Factor (Internal Marker) (AID 2282939). The following applies: HepG2 Attagene CIS-FACTORIAL M19 internal marker reporter; actives raise or lower the signal. Put shortly:
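Following a 24 h exposure, RNA from transfected HepG2 cells was reverse-transcribed, PCR-amplified with reporter-specific primers, end-labelled with 6-FAM and HpaI-digested before capillary separation. Values represent gain or loss versus DMSO.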

The nature of test [7]: ATG_GLI_CIS: Attagene CIS-FACTORIAL HepG2 Assay for human Zinc Finger Protein GLI1 (AID 2282945). Conditions: HepG2, Attagene cis-factorial reporter mRNA, GLI element; actives raise or lower the signal. Put shortly: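 HepG2 cells transiently transfected with cis-promoter multiplexed reporter units report endogenous transcription factor activity. After 24 h chemical exposure, reporter mRNA was quantified by RT-PCR, 6-FAM labelling, HpaI digestion and capillary electrophoresis, with bidirectional fitting against DMSO.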

The nature of test [8]: ATG_ISRE_CIS: Attagene CIS-FACTORIAL HepG2 Assay for human Interferon Regulatory Factor 1 (IRF1) binding to an Interferon-Stimulated Response Element (ISRE) (AID 2282948). The following applies: HepG2 ISRE cis-reporter (Attagene), mRNA transcription readout; actives raise or lower the signal. The essentials:
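Read-out: fluorescent RT-PCR products resolved by capillary electrophoresis, reporting endogenous transcription factor activity via ISRE-driven reporter mRNA in transfected HepG2 cells dosed for 24 h; gain or loss fitted relative to DMSO.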

Test [9] in a line: ATG_M_32_CIS: Attagene CIS-FACTORIAL HepG2 Assay for M32 Transcription Factor (Internal Marker) (AID 2282949).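 Note: background control marker of the multiplexed CIS panel rather than a real target.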 The following applies: HepG2 Attagene cis-factorial M32 reporter, mRNA; actives raise or lower the signal. Put shortly: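 Using DMSO as baseline, bidirectional curve fits were applied to reporter mRNA signals. These came from transiently transfected HepG2 cells exposed for 24 h, with RNA analysed by RT-PCR, FAM primer extension, HpaI digestion and CE.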

In test [10] the target is Hepatocyte nuclear factor 6 (Homo sapiens) (UniProt Q9UBC0). The test is described as follows: ATG_HNF6_CIS: Attagene CIS-FACTORIAL HepG2 Assay for human Hepatocyte Nuclear Factor 6 (HNF6) (AID 2282952). Conditions: HepG2 Attagene cis-factorial HNF6 reporter transcription; actives raise or lower the signal. Put shortly:
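Using cis-element reporters in HepG2 liver cells, the assay tracks endogenous factor-driven transcription 24 h post-dosing. Signal comes from 6-FAM-labelled, HpaI-digested RT-PCR fragments, with gain or loss scored against DMSO.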

Test [11] deals with Heat shock factor protein 1 (Homo sapiens) (UniProt Q00613). The test is described as follows: ATG_HSE_CIS: Attagene CIS-FACTORIAL HepG2 Assay for human Heat Shock Transcription Factor 1 (HSE) (AID 2282953). The following applies: HepG2 HSE cis-reporter, Attagene RNA transcription; actives raise or lower the signal. Put shortly: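 After a 24 h incubation with test chemical, transfected HepG2 cells were harvested for RNA; reporter transcripts were measured by RT-PCR and capillary electrophoresis. Values reflect gain or loss of signal relative to DMSO.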
Sequence of Heat shock factor protein 1 (Homo sapiens) (Q00613 whole entry, looked up): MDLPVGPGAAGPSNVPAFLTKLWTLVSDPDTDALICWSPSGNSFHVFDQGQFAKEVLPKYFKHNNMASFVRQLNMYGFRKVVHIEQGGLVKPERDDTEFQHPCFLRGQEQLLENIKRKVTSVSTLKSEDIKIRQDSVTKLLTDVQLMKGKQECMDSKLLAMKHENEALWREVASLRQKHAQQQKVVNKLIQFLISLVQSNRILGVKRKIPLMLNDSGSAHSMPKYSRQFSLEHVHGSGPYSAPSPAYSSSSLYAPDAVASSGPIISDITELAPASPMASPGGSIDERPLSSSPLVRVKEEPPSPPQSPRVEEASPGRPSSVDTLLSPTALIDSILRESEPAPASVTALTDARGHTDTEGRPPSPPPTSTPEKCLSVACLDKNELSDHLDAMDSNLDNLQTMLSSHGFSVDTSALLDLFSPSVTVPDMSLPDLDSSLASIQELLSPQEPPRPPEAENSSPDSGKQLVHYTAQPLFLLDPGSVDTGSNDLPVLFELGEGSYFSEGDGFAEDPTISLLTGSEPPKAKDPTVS

Test [12] can be described thus: ATG_PXRE_CIS: Attagene CIS-FACTORIAL HepG2 Assay for human Pregnane X Receptor Element (PXRE) (AID 2282957). Conditions: HepG2 Attagene CIS-FACTORIAL PXRE reporter, mRNA; actives raise or lower the signal. The essentials:
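Using HepG2 transfected with multiple reporter transcription units, endogenous factor-driven transcription was scored as reporter mRNA after 24 h exposure.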

A short description of test [13]: ATG_Sox_CIS: Attagene CIS-FACTORIAL HepG2 Assay for human SRY-box transcription factor (SOX) (AID 2282960). Conditions: HepG2 Attagene cis-factorial SOX reporter, mRNA; actives raise or lower the signal. Put shortly:
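HepG2 cells transiently transfected with cis-element-driven multiple reporter transcription units, dosed 24 h; reporter mRNA measured by RT-PCR, FAM labelling, HpaI digestion and capillary electrophoresis. Bidirectional fit versus DMSO baseline.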

The target of test [14] is Transcription factor Sp1 (Homo sapiens) (UniProt P08047). The test is described as follows: ATG_Sp1_CIS: Attagene CIS-FACTORIAL HepG2 Assay for human Specificity Protein 1 (Sp1) (AID 2282961). The following applies: HepG2 Sp1 cis-reporter transcription, actives raise or lower the signal. Put shortly: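 HepG2 cells transiently transfected with multiple reporter transcription units driven by cis-regulatory elements; Sp1-responsive reporter mRNA measured 24 h after dosing by RT-PCR and capillary electrophoresis fluorescence, fitted bidirectionally against DMSO baseline.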
Sequence of Transcription factor Sp1 (Homo sapiens) (P08047 whole entry, looked up): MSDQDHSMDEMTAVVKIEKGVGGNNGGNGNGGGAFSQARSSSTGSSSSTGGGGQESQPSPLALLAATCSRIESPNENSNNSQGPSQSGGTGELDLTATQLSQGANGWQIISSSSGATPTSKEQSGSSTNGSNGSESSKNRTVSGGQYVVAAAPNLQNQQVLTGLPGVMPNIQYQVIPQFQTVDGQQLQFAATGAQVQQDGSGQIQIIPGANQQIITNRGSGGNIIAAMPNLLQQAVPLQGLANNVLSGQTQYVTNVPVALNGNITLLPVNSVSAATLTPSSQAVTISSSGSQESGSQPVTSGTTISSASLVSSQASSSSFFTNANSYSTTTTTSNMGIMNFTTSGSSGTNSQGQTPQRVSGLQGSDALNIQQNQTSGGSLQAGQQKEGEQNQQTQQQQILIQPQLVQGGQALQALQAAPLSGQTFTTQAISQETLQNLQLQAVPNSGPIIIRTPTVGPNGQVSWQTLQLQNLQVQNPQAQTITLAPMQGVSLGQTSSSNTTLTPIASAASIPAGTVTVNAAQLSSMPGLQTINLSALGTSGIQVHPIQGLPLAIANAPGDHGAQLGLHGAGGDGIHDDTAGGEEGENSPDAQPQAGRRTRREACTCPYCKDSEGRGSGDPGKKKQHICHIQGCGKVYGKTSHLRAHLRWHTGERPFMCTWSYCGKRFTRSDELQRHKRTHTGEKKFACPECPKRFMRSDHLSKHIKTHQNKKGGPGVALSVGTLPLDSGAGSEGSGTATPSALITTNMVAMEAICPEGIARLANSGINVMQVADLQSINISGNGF

Test [15] deals with Signal transducer and activator of transcription 3 (Homo sapiens) (UniProt P40763). The test is described as follows: ATG_STAT3_CIS: Attagene CIS-FACTORIAL HepG2 Assay for human Signal Transducer and Activator of Transcription 3 (STAT3) (AID 2282963). Conditions: HepG2, Attagene cis-factorial STAT3 reporter transcription; actives raise or lower the signal. Put shortly: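 Uses human liver HepG2 transiently carrying cis-regulated reporter transcription units. Following 24 h dosing, reporter mRNA induction was detected by RT-PCR and capillary electrophoresis, analysed bidirectionally versus DMSO.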
Sequence of Signal transducer and activator of transcription 3 (Homo sapiens) (P40763 whole entry, looked up): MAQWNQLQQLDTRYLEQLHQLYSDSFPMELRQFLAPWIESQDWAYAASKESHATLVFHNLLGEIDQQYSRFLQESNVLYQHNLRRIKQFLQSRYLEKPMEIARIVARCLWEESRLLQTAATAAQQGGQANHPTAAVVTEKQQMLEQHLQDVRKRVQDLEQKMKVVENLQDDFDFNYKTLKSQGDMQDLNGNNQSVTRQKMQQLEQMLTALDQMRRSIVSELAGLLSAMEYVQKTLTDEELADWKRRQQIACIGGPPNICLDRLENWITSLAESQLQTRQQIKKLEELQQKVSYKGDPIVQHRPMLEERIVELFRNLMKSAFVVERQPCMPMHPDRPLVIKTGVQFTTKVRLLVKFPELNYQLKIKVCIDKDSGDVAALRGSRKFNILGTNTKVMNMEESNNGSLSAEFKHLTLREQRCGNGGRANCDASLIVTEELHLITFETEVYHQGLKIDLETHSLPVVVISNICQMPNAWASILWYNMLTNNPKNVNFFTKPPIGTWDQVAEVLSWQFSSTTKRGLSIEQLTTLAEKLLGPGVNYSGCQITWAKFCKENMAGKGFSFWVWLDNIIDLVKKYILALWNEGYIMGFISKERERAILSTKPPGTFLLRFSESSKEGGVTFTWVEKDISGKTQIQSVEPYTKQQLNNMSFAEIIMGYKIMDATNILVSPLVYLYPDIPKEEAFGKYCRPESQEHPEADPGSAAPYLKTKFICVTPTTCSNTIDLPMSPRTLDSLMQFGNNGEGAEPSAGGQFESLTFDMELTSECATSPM

A short description of test [16]: ATG_TA_CIS: Attagene CIS-FACTORIAL HepG2 Assay for human TA Basal Promoter (AID 2282964). Conditions: HepG2 Attagene CIS-factorial TA basal promoter reporter; actives raise or lower the signal. Put shortly:
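Multiplexed mRNA reporter assay, HepG2, 24 h. Reporter cDNA amplified, 6-FAM primer-extended, HpaI-cut, CE-sized; DMSO = negative control and baseline.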

Test [17] is described as follows: ATG_TCF_b_cat_CIS: Attagene CIS-FACTORIAL HepG2 Assay for human T-Cell-Factor with beta-catenin (TCF/b-cat) (AID 2282965). Conditions: HepG2 TCF/beta-catenin cis-reporter transcription, actives raise or lower the signal. Put shortly:
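In this cis-format system, transfected HepG2 cells report endogenous transcription factor activity. Readout after 24 h exposure is reporter transcript abundance from RT-PCR and capillary electrophoresis, analysed for gain or loss of signal versus DMSO.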

A short description of test [18]: ATG_TAL_CIS: Attagene CIS-FACTORIAL HepG2 Assay for human TAL Basal Promoter (AID 2282966).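 Note: background control endpoint measuring basal TAL promoter reporter mRNA not a specific factor.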 The following applies: HepG2 Attagene cis-factorial TAL promoter reporter; actives raise or lower the signal. The essentials: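 After 24 hours of chemical exposure, transfected HepG2 cells yielded RNA that was converted to 6-FAM-labelled, HpaI-digested reporter fragments for capillary electrophoresis. Values derive from bidirectional fitting against DMSO controls.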

The target in test [19] is X-box-binding protein 1 (Homo sapiens) (UniProt P17861). The test is described as follows: ATG_Xbp1_CIS: Attagene CIS-FACTORIAL HepG2 Assay for human X-box Binding Protein 1 (XBP1) (AID 2282972). Conditions: HepG2 XBP1 cis-element reporter, Attagene multiplex; actives raise or lower the signal. Put shortly:
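Read-out: fluorescent reporter mRNA fragments resolved by capillary electrophoresis after RT-PCR. Human HepG2 liver cells carried transfected cis-promoter reporter units and were exposed to chemicals for 24 hours. Gain or loss of signal fitted relative to DMSO baseline.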

For test [20], the target named is Androgen receptor (Homo sapiens) (UniProt P10275). As to the kind of experiment: ATG_AR_TRANS: Attagene TRANS-FACTORIAL HepG2 Assay for human Androgen Receptor (AR) (AID 2282973; active = hit-call score of the fitted dose curve at least 0.9, where 1 is the maximum). The following applies: HepG2 Attagene TRANS-FACTORIAL AR reporter transcription. The essentials:
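Steps: transfect HepG2 with multiple GAL4-UAS reporter transcription units (TRANS format, exogenous NR-Gal4 protein); dose 24 h; isolate RNA, reverse-transcribe, PCR-amplify, FAM-label, HpaI-digest; resolve by capillary electrophoresis. Positive direction vs DMSO.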

Molecules are shown by their SMILES. Records with an inconclusive call do not appear. The source made the active and inactive calls. Rule for the calls, unless noted: active = hit-call score of the fitted dose curve at least 0.9, where 1 is the maximum; inactive = score below 0.9.

Sequence of Transcription factor E2F1 (Homo sapiens) (Q01094 whole entry, looked up): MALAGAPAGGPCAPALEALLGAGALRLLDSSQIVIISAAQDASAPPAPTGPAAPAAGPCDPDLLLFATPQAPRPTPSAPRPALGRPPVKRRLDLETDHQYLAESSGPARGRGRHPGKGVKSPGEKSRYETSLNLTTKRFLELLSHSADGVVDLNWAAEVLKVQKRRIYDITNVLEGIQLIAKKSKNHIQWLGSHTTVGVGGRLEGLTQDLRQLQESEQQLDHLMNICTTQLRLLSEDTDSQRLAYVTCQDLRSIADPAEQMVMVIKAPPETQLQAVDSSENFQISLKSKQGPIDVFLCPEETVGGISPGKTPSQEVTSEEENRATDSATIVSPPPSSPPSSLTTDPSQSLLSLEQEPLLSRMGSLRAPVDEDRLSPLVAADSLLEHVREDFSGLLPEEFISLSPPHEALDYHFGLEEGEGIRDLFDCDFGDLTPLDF
Sequence of X-box-binding protein 1 (Homo sapiens) (P17861 whole entry, looked up, the tested form may be a part): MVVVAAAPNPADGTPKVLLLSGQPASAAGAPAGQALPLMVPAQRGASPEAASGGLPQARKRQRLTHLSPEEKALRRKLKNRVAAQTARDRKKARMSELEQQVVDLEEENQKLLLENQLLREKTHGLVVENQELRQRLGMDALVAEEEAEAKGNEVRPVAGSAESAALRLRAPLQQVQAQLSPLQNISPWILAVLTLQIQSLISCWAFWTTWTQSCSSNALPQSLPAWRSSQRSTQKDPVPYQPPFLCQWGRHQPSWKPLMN
Sequence of Hepatocyte nuclear factor 6 (Homo sapiens) (Q9UBC0 whole entry, looked up, the tested form may be a part): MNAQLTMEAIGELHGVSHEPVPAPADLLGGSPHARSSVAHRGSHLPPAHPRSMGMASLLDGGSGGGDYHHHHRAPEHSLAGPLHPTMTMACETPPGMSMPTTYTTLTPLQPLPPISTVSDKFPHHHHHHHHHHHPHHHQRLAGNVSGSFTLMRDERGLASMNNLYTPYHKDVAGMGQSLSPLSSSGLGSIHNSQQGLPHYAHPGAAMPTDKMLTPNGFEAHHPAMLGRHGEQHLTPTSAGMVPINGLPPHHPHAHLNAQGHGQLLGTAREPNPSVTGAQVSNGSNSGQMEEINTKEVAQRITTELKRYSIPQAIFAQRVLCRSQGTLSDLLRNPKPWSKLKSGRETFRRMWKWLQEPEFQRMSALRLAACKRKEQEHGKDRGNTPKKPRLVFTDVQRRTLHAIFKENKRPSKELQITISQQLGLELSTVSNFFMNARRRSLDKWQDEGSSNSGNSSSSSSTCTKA
Sequence of Androgen receptor (Homo sapiens) (P10275 whole entry, looked up, the tested form may be a part): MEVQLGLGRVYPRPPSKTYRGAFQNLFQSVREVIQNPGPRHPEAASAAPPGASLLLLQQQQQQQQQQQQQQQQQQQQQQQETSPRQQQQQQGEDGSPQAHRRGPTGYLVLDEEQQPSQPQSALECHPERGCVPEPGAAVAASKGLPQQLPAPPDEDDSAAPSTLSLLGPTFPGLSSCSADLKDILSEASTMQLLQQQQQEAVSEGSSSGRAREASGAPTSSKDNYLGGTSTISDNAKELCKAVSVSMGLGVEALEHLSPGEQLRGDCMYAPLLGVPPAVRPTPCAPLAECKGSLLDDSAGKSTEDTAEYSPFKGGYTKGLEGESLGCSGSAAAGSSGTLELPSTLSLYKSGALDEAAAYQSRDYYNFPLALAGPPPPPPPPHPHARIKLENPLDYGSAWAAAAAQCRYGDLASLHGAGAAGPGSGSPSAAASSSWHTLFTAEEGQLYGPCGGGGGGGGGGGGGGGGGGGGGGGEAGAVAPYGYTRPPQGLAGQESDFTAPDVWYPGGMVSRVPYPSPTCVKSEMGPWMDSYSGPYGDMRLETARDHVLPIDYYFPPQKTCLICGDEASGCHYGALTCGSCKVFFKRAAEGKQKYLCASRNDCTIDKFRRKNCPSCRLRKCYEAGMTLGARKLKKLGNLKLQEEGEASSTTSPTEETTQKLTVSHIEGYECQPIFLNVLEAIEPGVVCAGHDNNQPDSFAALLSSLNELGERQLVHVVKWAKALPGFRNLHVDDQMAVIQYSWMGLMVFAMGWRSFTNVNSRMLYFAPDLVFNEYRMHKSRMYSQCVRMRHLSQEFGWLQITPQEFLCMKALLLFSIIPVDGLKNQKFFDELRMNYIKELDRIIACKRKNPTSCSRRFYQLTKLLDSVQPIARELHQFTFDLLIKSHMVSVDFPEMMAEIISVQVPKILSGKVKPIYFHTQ

With `C[C@]12CC[C@H](O)C[C@H]1CC[C@@H]1[C@@H]2C[C@@H](O)[C@]2(C)[C@@H](C3=CC(=O)OC3)CC[C@]12O`, the AC50 in [1] was 2.8 µM (active); in [3], 0.865 µM (active); in [8] it was 13.8 µM (active); in test [10], 5.31 µM (active); in test [11], 2.96 µM (active); in [12] it was 1.87 µM (active). The AC50 in test [14] was 1.28 µM (active); in [18], 60.9 µM (active); in test [19] it was 3.98 µM (active). Moreover, the outcome in [2], in test [4], in [5], in test [6], in [7] and in [9] was inactive. Further, the call in test [13], in [15], in test [16], in test [17] and in test [20] was inactive.

As for `CN(N=O)c1ccccc1`, the outcome in [1], in test [2], in [3], in test [4], in test [5] and in test [6] was inactive. Further, the compound was called inactive in test [7], in [8], in test [9], in test [10], in test [11] and in [12]. The call in [13], in [14], in test [15], in test [16], in test [17] and in [18] was inactive. For the same compound, the call in test [19] was inactive.

Turning to `C[N+](C)(C)CC(=O)[O-]`, the result in [1], in test [2], in [3], in test [4], in test [5] and in [6] was inactive. The result in [7], in test [8], in [9], in [10], in test [11] and in test [12] was inactive. In addition, the compound was classed as inactive in [13], in test [14], in [15], in [16], in test [17] and in test [18]. Moreover, the outcome in [19] was inactive.

As to `CCCC=NO`, the outcome in test [1], in test [2], in test [3], in test [4], in [5] and in test [6] was inactive. Moreover, the result in [7], in [8], in test [9], in test [10], in test [11] and in [12] was inactive. The compound was called inactive in test [13], in test [14], in [15], in test [16], in [17] and in [18]. Further, the call in test [19] was inactive.

Regarding `O=S(=O)(O)c1cc(S(=O)(=O)O)c2ccc3c(S(=O)(=O)O)cc(S(=O)(=O)O)c4ccc1c2c43`, the result in test [20] was inactive.

For the compound `CCCCCCCCCCCC#N`, the result in test [1], in test [3], in test [4], in test [5], in test [6] and in [8] was inactive. In addition, the compound was called inactive in test [9], in [10], in test [11], in [15], in test [16] and in test [17]. Also, the outcome in test [18] was inactive. The AC50 in test [2] is 148 µM (active); in test [7], 163 µM (active); in [12], 27.8 µM (active); in test [13], 103 µM (active); in test [14] it was 76.4 µM (active); in test [19], 173 µM (active).

A word on the AC50: it is the concentration giving half of the maximal activity seen.

The values are drawn from PubChem BioAssay (EPA / NIEHS).
